According to PubChem BioAssay (NCI):
Compounds without any hit were thinned out: in the full panel of roughly 83,000, 20% have a hit.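 Percent growth is the endpoint: 0 to 100 indicates growth inhibition (40 means 60% inhibition), 0 means no net growth, and negative values indicate cell death.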 Unmarked numbers belong to inactive results. The source made the active and inactive calls. How the source made its calls: active means growth percent below 10; inactive means the rest.

Key:
Assay in all cases: NCI-60 one-dose screen, 48 h (100 = growth as untreated, 0 = no growth, -100 = all killed)
Conditions in all cases: 10 µM
HCT-15 colon = test system: HCT-15 colon
HT29 colon = test system: HT29 colon
SNB-75 CNS = test system: SNB-75 CNS
SNB-19 CNS = test system: SNB-19 CNS
U251 CNS = test system: U251 CNS
PC-3 prostate = test system: PC-3 prostate
SK-MEL-5 melanoma = test system: SK-MEL-5 melanoma
UACC-62 melanoma = test system: UACC-62 melanoma
LOX IMVI melanoma = test system: LOX IMVI melanoma
SK-MEL-28 melanoma = test system: SK-MEL-28 melanoma
SK-MEL-2 melanoma = test system: SK-MEL-2 melanoma
EKVX NSCLC = test system: EKVX NSCLC
SN12C renal = test system: SN12C renal
UO-31 renal = test system: UO-31 renal
TK-10 renal = test system: TK-10 renal
ACHN renal = test system: ACHN renal
CAKI-1 renal = test system: CAKI-1 renal
A498 renal = test system: A498 renal
CCRF-CEM leukemia = test system: CCRF-CEM leukemia
MOLT-4 leukemia = test system: MOLT-4 leukemia

Compound	growth (HCT-15 colon)	growth (HT29 colon)	growth (SNB-75 CNS) [%]	growth (SNB-19 CNS) [%]	growth (U251 CNS)	growth (PC-3 prostate)	growth (SK-MEL-5 melanoma)	growth (UACC-62 melanoma) [%]	growth (LOX IMVI melanoma)	growth (SK-MEL-28 melanoma)	growth (SK-MEL-2 melanoma)	growth (EKVX NSCLC) [%]	growth (SN12C renal) [%]	growth (UO-31 renal) [%]	growth (TK-10 renal)	growth (ACHN renal)	growth (CAKI-1 renal)	growth (A498 renal) [%]	growth (CCRF-CEM leukemia)	growth (MOLT-4 leukemia)
O=C(NNC(=O)c1ccncc1)Nc1ccc([N+](=O)[O-])cc1	101%	99.5%	111	107	113%	103%	112%	113	101%	127%	95.8%	91.6	114	89.6	106%	101%	96.5%	115	107%	81.2%
COc1ccc(-c2ccccc2)cc1C(=O)c1ccc(-c2ccccc2)cc1	63.1%	41.8%	87.5	81.3	77%	71.6%	73.1%	62.2	77%	76.5%	58.9%	88.8	96.6	60.6	88.3%	105%	52.2%	93.6	–	65.9%
Oc1[nH]c2ccccc2c1/C=c1/cc2c(c(-c3ccc(C(F)(F)F)cc3)n1)=Nc1ccccc1-2	49.4%	20.2%	63.4	82.7	60.1%	34.9%	57.2%	77	60.5%	52.8%	55.3%	52.1	79.1	56.1	56.9%	32%	48.4%	62.6	–	29.6%
Clc1cc(Cl)c(Cl)c(-c2nc(-c3cccnc3)cs2)c1	87.1%	46.3%	91.7	103	88.7%	88.5%	93.9%	77.5	64.4%	72.2%	99.3%	93.2	94.2	–	82.6%	61.5%	48.7%	104	62.6%	56.9%
O=[N+]([O-])c1ccc(S(=O)(=O)OCCCCOS(=O)(=O)c2ccc([N+](=O)[O-])cc2)cc1	114%	107%	92	112	104%	98.4%	100%	99.8	94.6%	99.1%	115%	95.8	97	90.1	113%	110%	97.9%	104	–	94.7%
COc1ccc(-c2n/c(=C\c3c(O)[nH]c4ccccc34)cc3c2=Nc2ccccc2-3)cc1	1.23% (active)	-37.1% (active)	66.1	63.1	-61.4% (active)	43.3%	70%	87.3	2.48% (active)	-25.6% (active)	84.5%	72.4	91.6	58.3	97.5%	98.7%	71.6%	56.2	–	2.65% (active)
CN(C)c1ccc2cc(-c3cc4c(oc3=O)-c3ccccc3OC4O)c(=O)oc2c1 (centres undefined)	7.71% (active)	18.9%	24	36.7	30%	-5.5% (active)	-34% (active)	33.4	-32.4% (active)	64.5%	-38.2% (active)	22.6	57.9	–	-36.4% (active)	4.78% (active)	-4.81% (active)	13.2	-20.5% (active)	-64.7% (active)
